Source: PubChem BioAssay
Most compounds without a hit are left out; they make up all but 3% or so of the library.
GDH-TPI counter: inhibits GDH-TPI coupling enzymes, artifact for Mtb FBA screen; GDH-TPI coupled enzyme counterscreen, NADH absorbance; inhibition, % at 4.8 µM; 360,000 tested, 1.2% active; AID 588335; in the data active means inhibition above about 30%;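 further: 0% = DMSO wells and 100% = wells lacking the enzyme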
BioA inh: inhibitors of Mycobacterium tuberculosis BioA enzyme. purified M. tuberculosis BioA enzyme, plate reader. inhibition, % at 9.99 µM. 360,000 tested, 0.096% active. AID 602481; in the data active means inhibition above about 40%
BH1578 lux ind: inducers of Vibrio cholerae quorum light production without autoinducers; V. cholerae BH1578 lux reporter, luminescence, 6 h; 350,000 tested, 0.16% active; activation, % at 18.7 µM; in the data active means activation mostly above about 9.7%, no sharp cut-off
Mtb FBA inh: inhibits M. tuberculosis FBA enzyme; inhibition, % at 1 µM; 360,000 tested, 2.3% active; P9WQA3; purified M. tuberculosis FBA, fluorescence read-out; in the data active means inhibition above about 27%;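 further: 0% = vehicle and 100% = reference inhibitor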
Target sequence (P9WQA3 whole entry, looked up): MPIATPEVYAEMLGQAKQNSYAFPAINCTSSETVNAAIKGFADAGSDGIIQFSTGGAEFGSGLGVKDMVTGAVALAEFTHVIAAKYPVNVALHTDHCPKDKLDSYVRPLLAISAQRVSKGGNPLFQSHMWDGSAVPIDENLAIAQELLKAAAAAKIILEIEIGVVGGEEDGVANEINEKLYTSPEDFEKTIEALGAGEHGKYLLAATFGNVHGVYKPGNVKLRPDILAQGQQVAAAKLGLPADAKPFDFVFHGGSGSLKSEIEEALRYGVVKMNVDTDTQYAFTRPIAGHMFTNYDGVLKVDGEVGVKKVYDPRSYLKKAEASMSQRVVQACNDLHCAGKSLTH
Numbers without * were called inactive.

How did CC12CN3CCN(CC(C3)/C1=N\N=C1/C3CN4CCN(C3)CC1(C)C4)C2 do in these assays?
GDH-TPI counter: 5.8; BioA inh: -2.1; BH1578 lux ind: inactive; Mtb FBA inh: 113.3*

How did O=C1/C(=C\c2ccc(O)cc2)SC(=S)N1/N=C/c1ccc(O)cc1 do in these assays?
GDH-TPI counter: 38.3*; BioA inh: -2.5; BH1578 lux ind: -0.2; Mtb FBA inh: -27.0

Results for O=[N+]([O-])c1ccc(O)c(C=Nc2ccc3nc(-c4ccccc4)[nH]c3c2)c1 ?
GDH-TPI counter: 21.1; BH1578 lux ind: -0.4; Mtb FBA inh: active

What do the screens show for `O=C1CS(=O)(=O)C(c2ccccc2)N1c1ccc(-c2ccccc2)cc1` (configuration not stated)?
BioA inh: -1.0

How did Cc1ccc(S(=O)(=O)N(C)C[C@@H]2OCCCC[C@@H](C)Oc3ccc(NS(C)(=O)=O)cc3C(=O)N([C@@H](C)CO)C[C@@H]2C)cc1 do in these assays?
BioA inh: 1.0

What do the screens show for `O=C(OCC(=O)N1CCN(C(=O)c2ccco2)CC1)c1cc(-c2ccccc2)nc2ccccc12`?
GDH-TPI counter: 10.7; BioA inh: -3.5; BH1578 lux ind: inactive; Mtb FBA inh: 13.4

How did Cc1noc(C)c1NC(=O)N(C)C[C@@H]1Oc2ccc(NC(=O)NC3CCCCC3)cc2C(=O)N([C@@H](C)CO)C[C@@H]1C do in these assays?
BioA inh: -1.6

What do the screens show for `C[C@@H]1CCCCO[C@@H](CN(C)S(=O)(=O)c2cn(C)cn2)[C@@H](C)CN([C@@H](C)CO)C(=O)c2cc(NS(C)(=O)=O)ccc2O1`?
BioA inh: -0.7

How did O=C(Cc1ccc([N+](=O)[O-])cc1)c1c(O)cc(O)cc1O do in these assays?
GDH-TPI counter: 35.1*; BioA inh: 2.9; BH1578 lux ind: -4.8; Mtb FBA inh: -1.3

What do the screens show for `CC(C)C#Cc1cnc2c(c1)C(=O)N([C@H](C)CO)C[C@H](C)[C@H](CN(C)C(=O)Nc1ccccc1F)O2`?
BioA inh: 1.0

How did Cc1cc(N2CCN(C)CC2)nc2ccc(NC(=S)NC3CC3)cc12 do in these assays?
GDH-TPI counter: 34.8*; BH1578 lux ind: -0.5; Mtb FBA inh: 11.7

What do the screens show for `C[C@H](NC(=O)N(C)C[C@H]1OCc2ccccc2-c2ccccc2C(=O)N([C@@H](C)CO)C[C@H]1C)c1ccccc1`?
BioA inh: 0.0

How did CC1=CCC(C(=O)O)C(C(=O)Nc2ccc(-c3nc4ccc(C)cc4s3)cc2)C1 (configuration not stated) do in these assays?
GDH-TPI counter: 37.4*; BH1578 lux ind: inactive; Mtb FBA inh: 190.4*

What do the screens show for `CN(C)CC(=O)Nc1ccc2c(c1)[C@H]1C[C@H](CC(=O)NCc3ccccc3F)O[C@H](CO)[C@H]1O2`?
BioA inh: -2.8

What do the screens show for `CNC(=O)C[C@@H]1CC[C@@H]2[C@H](COC[C@@H](O)CN2C(=O)Nc2cccc(OC)c2)O1`?
BioA inh: 15.0

Results for COc1ccc(C=C2OC(=O)C(C(C)=O)=C2O)cc1 ?
GDH-TPI counter: 59.1*; BH1578 lux ind: inactive; Mtb FBA inh: 14.2

What do the screens show for `COc1cc(/C=C2\NC(=O)NC2=O)cc(Br)c1OC`?
GDH-TPI counter: 32.4*; BioA inh: -0.2; BH1578 lux ind: inactive; Mtb FBA inh: -1.6

How did COc1cc2c(cc1OC)-c1cc(OCc3cccnc3)nc(=O)n1CC2 do in these assays?
GDH-TPI counter: 40.5*; BioA inh: 0.8; BH1578 lux ind: -0.2; Mtb FBA inh: active

What do the screens show for `CCCc1cc(NCCOCCO)n2c(nc3ccccc32)c1C#N`?
GDH-TPI counter: 15.0; BioA inh: -0.3; BH1578 lux ind: -0.7; Mtb FBA inh: active

Results for O=c1[nH]c(=S)n(Cc2ccc(F)cc2)c(O)c1C=NCCCn1ccnc1 ?
GDH-TPI counter: 31.0*; BH1578 lux ind: -0.6; Mtb FBA inh: -1.6

How did NC(Cc1ccc(O)cc1)C(=O)NN=Cc1ccc(N(CCCl)CCCl)cc1 (configuration not stated) do in these assays?
GDH-TPI counter: 49.8*; BioA inh: -1.3; BH1578 lux ind: 8.3; Mtb FBA inh: 22.9

How did CC(Oc1ccc2c(c1)oc(=O)c1ccccc12)C(=O)NCC1CCC(C(=O)O)CC1 (configuration not stated) do in these assays?
GDH-TPI counter: 14.7; BioA inh: 0.3; BH1578 lux ind: -0.4; Mtb FBA inh: 129.3*

Results for C[C@@H]1CN([C@H](C)CO)C(=O)c2cc(-c3ccc(C#N)cc3)cnc2O[C@H]1CN(C)C(=O)CN(C)C ?
BioA inh: 1.2

What do the screens show for `CCC(=O)Nc1ccc2c(c1)C(=O)N(C)[C@H]1CC[C@@H](CC(=O)NCc3ccccc3Cl)O[C@H]1CO2`?
BioA inh: -3.2

How did O=C(NCCCN1CCCC1=O)c1cc(-c2ccc3c(c2)OCO3)nc2ccccc12 do in these assays?
GDH-TPI counter: 34.1*; BioA inh: 0.6; BH1578 lux ind: -0.3; Mtb FBA inh: 6.5

What do the screens show for `O=C(Nc1nc2ccccc2n1CCN1CCOCC1)c1ccc(Cn2cc([N+](=O)[O-])cn2)o1`?
GDH-TPI counter: 47.8*; BioA inh: -4.9; BH1578 lux ind: -0.3; Mtb FBA inh: 2.5

Results for N#Cc1nc(-c2cccc(Cl)c2)oc1N1CCC(C(N)=O)CC1 ?
GDH-TPI counter: 5.7; BioA inh: -1.1; BH1578 lux ind: inactive; Mtb FBA inh: active

How did Cc1ccc2ccc3cccc4ccc1c2c34 do in these assays?
GDH-TPI counter: 11.8; BioA inh: 0.0; BH1578 lux ind: -0.4; Mtb FBA inh: 4.1

Results for C[C@H]1CN([C@@H](C)CO)C(=O)c2cc(C#Cc3ccccc3F)cnc2O[C@H]1CN(C)C(=O)Cc1ccccc1 ?
BioA inh: 3.3

How did C/C(=N\NC(=O)Cn1ccc(C(F)(F)F)n1)c1ccc(N2CCOCC2)cc1 do in these assays?
GDH-TPI counter: 8.6; BioA inh: 3.2; BH1578 lux ind: inactive; Mtb FBA inh: -2.4

What do the screens show for `NC(=O)c1ccccc1OCc1cccc2ccccc12`?
GDH-TPI counter: 5.6; BioA inh: 3.2; BH1578 lux ind: -0.3; Mtb FBA inh: 1.2

How did C[C@@H]1CN([C@@H](C)CO)C(=O)c2cc(NC(=O)C3CC3)ccc2O[C@@H]1CN(C)CC1CCCCC1 do in these assays?
BioA inh: -1.5

Results for C[C@H]1CN([C@@H](C)CO)C(=O)Cc2cc(NS(=O)(=O)c3cn(C)cn3)ccc2O[C@@H]1CN(C)CC1CC1 ?
BioA inh: 6.0

What do the screens show for `Nc1ccc2nc(-c3ccccc3)sc2c1`?
GDH-TPI counter: 26.1; BioA inh: -5.0; BH1578 lux ind: inactive; Mtb FBA inh: active

How did Cc1cc(NC(=O)c2ccccc2Cl)ccc1NC(=O)c1ccccc1Cl do in these assays?
GDH-TPI counter: 14.8; BioA inh: -1.2; BH1578 lux ind: inactive; Mtb FBA inh: -1.4

How did Cc1onc(-c2ccccc2Cl)c1C(=O)Nc1ccc(F)c(F)c1 do in these assays?
GDH-TPI counter: 4.5; BH1578 lux ind: inactive; Mtb FBA inh: -0.4

Results for O=C(c1ccc(N2CCN(C(=O)c3ccccc3)CC2)cc1)c1cccc(F)c1 ?
GDH-TPI counter: 37.6*; BioA inh: 0.5; BH1578 lux ind: inactive; Mtb FBA inh: -2.3
